# Data reported in PubChem BioAssay (NCATS).
# Records with an inconclusive call do not appear. Entries that show only a call come without a potency. Unmarked numbers belong to inactive results. The source made the active and inactive calls. Calls follow the shape of the dose curve; as a rule, active = well fitted inhibition curve with a large enough effect; inconclusive = small, poorly fitted or top-dose-only effect; inactive = no such curve, though single readings can be large or run the other way.
# How the values were obtained:
# [1] = system: Zika virus NS2B-NS3 protease (unlinked complex); assay: Primary screen GU Rhodamine qHTS for Zika virus inhibitors: Unlinked NS2B-NS3 protease assay (AID 1347159); also: nearly all actives have a fitted effect of over 60% in size
# Outline: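 Unlinked NS2B/NS3, 25 nM; Rhod110 peptide, 1.5 microM; compounds, up to 114 microM. Reaction run 15 min at RT in 10 mM Tris-HCl pH 8.0, 0.01% Tween 20; kinetic fluorescence change fitted with a 4-parameter Hill model.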
# [2] = system: Zika virus NS2B-NS3 protease (linked construct); assay: Primary screen NINDS Rhodamine qHTS for Zika virus inhibitors (AID 1347160); also: nearly all actives have a fitted effect of over 55% in size
# Outline: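 Single-chain NS2B-NS3 protease, 25 nM, pH 8.0; compounds preincubated 15 min. Activity: Rhodamine110 release from 1.5 microM substrate over 15 min, room temperature, data fitted to 4-parameter Hill.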
# Potency is read from the fitted curve at half-maximal effect.
Structure (SMILES),Potency [1],Potency [2],"activity change, negative = inhibition [1]","activity change, negative = inhibition [2]"
CC1CC[C@]2(C(=O)O)CC[C@]3(C(=O)O)C(=CCC4[C@@]5(C)CC[C@H](O[C@@H]6O[C@H](CO)[C@@H](O)[C@H](O)[C@H]6O)C(C)(C)C5CC[C@]43C)C2C1C (stereo partly specified),inactive,inactive,–,–
Cc1ccc(S(=O)(=O)n2ccc(-c3c(-c4ccc(Cl)cc4)noc3C)n2)cc1,inactive,inactive,–,–
CC(=O)N[C@@H](CCCCN)C(=O)N(C)[C@@H](CC(C)C)C(=O)N[C@H](C(=O)N(C)[C@@H](Cc1ccccc1)C(=O)N[C@H](Cc1ccccc1)C(N)=O)C(C)C,–,–,0% [at 11.5 µM],25% [at 4.91 µM]
COC(=O)[C@@H](O)[C@H]1[C@@]2(C)CC3(O)[C@@H](C(=O)[C@H]2O)[C@]24O[C@]25CC(=O)O[C@@H](c2ccoc2)[C@]5(C)CCC4[C@]13C (stereo partly specified),inactive,inactive,–,–
O=C(O[C@H]1[C@@H]2C[C@@H]3OC[C@](O)([C@@H]1Cl)[C@H]2C(O[C@@H]1O[C@H](CO)[C@@H](O)[C@H](O)[C@H]1O)O3)c1ccc(O)c(O)c1 (stereo partly specified),inactive,inactive,–,–
CC1OC(OCC2OC(OC3CCC4(C)C(CCC5(C)C4CC=C4C6CC(C)(C)CCC6(C(=O)OC6OC(CO)C(O)C(O)C6O)CCC45C)C3(C)CO)C(O)C(O)C2O)C(O)C(O)C1O (stereo unspecified),inactive,inactive,–,–
COc1ccc(C2=N[C@@H](c3ccc(Cl)cc3)[C@@H](c3ccc(Cl)cc3)N2C(=O)N2CCNC(=O)C2)c(OC(C)C)c1,inactive,inactive,–,–
CNC(=O)c1ccccc1Nc1cc(Nc2ccc(N3CCOCC3)cc2OC)ncc1C(F)(F)F,inactive,inactive,–,–
CC(O)/C=C/C1(O)C(C)C(O[C@@H]2O[C@H](CO)[C@@H](O)[C@H](O)[C@H]2O)C(O)CC1(C)C (stereo partly specified),inactive,inactive,–,–
COc1cc2c(cc1O)[C@H](c1ccc(O[C@@H]3O[C@H](CO)[C@@H](O)[C@H](O)[C@H]3O)c(OC)c1)[C@@H](CO)[C@](O)(CO)C2,inactive,inactive,–,–
CC1COC2(OC3CC4C5CC(O[C@@H]6O[C@H](C)[C@@H](O[C@@H]7O[C@@H](C)[C@H](O)[C@@H](O)[C@H]7O)[C@H](O)[C@H]6O)C6CC(O)CCC6(C)C5CCC4(C)C3C2C)C(O)C1 (stereo partly specified),inactive,inactive,–,–
CCC(C)C(=O)OC1CC(O)C23C4OCC5(C(O)CC2C1(C)C(O)O4)C3C(=O)C(O)C1(C)C(O)(c2ccoc2)CC2OC251 (stereo unspecified),inactive,inactive,–,–
CC(C)S(=O)(=O)N[C@H]1CCOC[C@@H]1c1ccc(-c2ccc(C#N)s2)cc1,inactive,inactive,–,–
O=C(O)c1cc(I)ccc1NC(=O)[C@H](Cc1ccccc1)NCc1ccccc1,11.2 µM (active),15.8 µM (active),–,–
C=CC1C(OC2OC(CO)C(O)C(O)C2O)OC=C(C(=O)OC)C1CC(=O)OCC1C(C)C(O)CC1C(CO)COC(=O)CC1C(C(=O)O)=COC(OC2OC(CO)C(O)C(O)C2O)/C1=C\C (stereo unspecified),inactive,inactive,–,–
C=C1C(O)C[C@@H]2C(C(=O)O)=CO[C@@H](O[C@@H]3O[C@H](CO)[C@@H](O)[C@H](O)[C@H]3OC(=O)c3ccc(O)cc3)[C@H]12 (stereo partly specified),inactive,inactive,–,–
Cc1ccc(F)cc1C(=O)Nc1ccc(C(=O)N2Cc3cccn3Cc3ccccc32)c(Cl)c1,inactive,inactive,–,–
CC(C)c1cc(C(=O)N2CC[C@@H](NC(=O)C3CC3)C2)n[nH]1,inactive,inactive,–,–
